Compound activity deposited in PubChem by several laboratories.
Mcl1 Noxa PPI – Mcl-1/Noxa interaction inhibition; Q07820; TR-FRET Mcl-1/Noxa peptide binding, 2 h; inhibition, % at 21.7 µM; 220,000 compounds, 1.5% hits; AID 1022;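 active = compounds that cut the protein-peptide binding signal by more than 50% relative to plate controls in a single-dose test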;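 note: His-tagged Mcl-1 with rhodamine Noxa BH3 peptide and terbium anti-His antibody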
Target sequence (Q07820 whole entry, looked up): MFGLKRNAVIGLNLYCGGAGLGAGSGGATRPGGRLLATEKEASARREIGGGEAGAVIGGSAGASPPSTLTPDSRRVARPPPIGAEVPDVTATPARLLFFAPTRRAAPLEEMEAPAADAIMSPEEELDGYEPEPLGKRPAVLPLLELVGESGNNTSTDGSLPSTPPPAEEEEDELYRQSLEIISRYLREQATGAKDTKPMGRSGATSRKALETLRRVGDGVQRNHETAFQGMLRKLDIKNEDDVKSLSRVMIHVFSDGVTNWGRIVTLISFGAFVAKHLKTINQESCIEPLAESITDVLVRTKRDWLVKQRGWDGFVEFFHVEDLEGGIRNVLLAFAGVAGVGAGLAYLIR
NCF1 inh – inhibitors of human p47phox binding | P14598 | p47phox/p22phox peptide binding, fluorescence polarization, 2 h | inhibition, % at 24.7 µM | 220,000 compounds, 0.53% hits
eIF4E 4G PPI – blocks eIF4E binding to eIF4G. P63073+Q04637. inhibition, % at 21.7 µM. AID 782. 220,000 compounds, 0.37% hits. TR-FRET eIF4E-eIF4GI(517-606) binding, 2 h
14-3-3 Bad PPI – disrupts binding of bovine 14-3-3 zeta to phospho-Bad peptide; P63103; TR-FRET 14-3-3zeta/Dy647-pBad peptide displacement, 1 h; inhibition, % at 21.7 µM; 220,000 compounds, 0.71% hits; AID 781;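 active = inhibition above about 70%, limit read from the data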
Target sequence (P63103 whole entry, looked up): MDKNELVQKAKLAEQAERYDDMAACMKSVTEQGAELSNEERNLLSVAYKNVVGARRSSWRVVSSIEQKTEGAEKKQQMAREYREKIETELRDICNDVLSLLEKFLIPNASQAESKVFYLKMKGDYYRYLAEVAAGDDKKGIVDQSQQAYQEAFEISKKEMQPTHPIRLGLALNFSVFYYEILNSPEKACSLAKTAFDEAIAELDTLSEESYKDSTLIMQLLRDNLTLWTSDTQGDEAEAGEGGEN
Mcl1 Bid PPI – disrupts binding of human Mcl-1 to Bid peptide | Q07820 | inhibition, % at 21.7 µM | TR-FRET Mcl-1/Bid-Dy647 peptide binding, 1536-well | 220,000 compounds, 0.97% hits;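 active = compounds that cut the binding signal by more than half at the single screening dose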;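 note: His-tagged Mcl-1 with europium anti-His antibody binding Bid BH3 peptide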
Mcl-1 Bim block – human Bim-Mcl-1 interaction inhibition | Bead-based flow cytometry, Bim peptide-Mcl-1 binding | Q07820 | 190,000 compounds, 0.1% hits | inhibition, % at 10 µM | AID 1009; in the data active = inhibition above about 40%
Each line names hits and unclear results; the compound was inactive in the other large screens; [ ] = remark or other dose. Shown are actives, neighbours in structure and some others; about 3.4% of the full set was active somewhere.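 Rule for the calls, unless noted: active = inhibition above about 30% (limit read from the data); inactive = the rest.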

Cn1cc(/C=N/NC(=O)c2cccc([N+](=O)[O-])c2)c2ccccc21	none
COc1cc(/C=N/Nc2nc(C)nc3c2cnn3-c2ccccc2)ccc1O	Mcl1 Noxa PPI 73.8
O=C(O)c1cccc(N/N=C/c2cccs2)c1	none
O=C1NC(=Nc2ccc(O)cc2)S/C1=C/c1ccco1	none
COc1ccc2sc3ccccc3c(=O)c2c1	none
Nc1ccccc1N=c1ssnc1Cl	Mcl1 Noxa PPI 54
O=C(NCc1cccnc1)c1cc(-c2ccccc2)on1	none
CCCCn1c(SCC(=O)NCCOC)nc2ccc(N3CCOCC3)cc2c1=O	Mcl1 Noxa PPI 89
CCCCCCCCOC(=O)c1c(CSC(=N)N)n(C)c2cc(Br)c(OC(C)=O)cc12	NCF1 inh 88, 14-3-3 Bad PPI 85 (no result: Mcl-1 Bim block)
COc1ccc(NC(=O)CSc2ccccn2)cc1OC	14-3-3 Bad PPI 72
Nc1ccccc1C(=O)/C=C/c1ccc2c(c1)OCO2	none
CCC(C)c1ccc(S(=O)(=O)N2CCN(C(C)CC(=O)O)CC2)cc1 (stereo not given)	none
COc1cc(C(=O)NCc2ccc(C(=O)NCC(OC)OC)cc2)cc(OC)c1OC	eIF4E 4G PPI 63.5, 14-3-3 Bad PPI 72.2, Mcl1 Bid PPI 64.0
N#CCN1CCC2(O)CCCCC2C1c1ccc2c(c1)OCO2 (stereo not given)	none (no result: Mcl-1 Bim block)
CCCCN(C(=O)CSc1nnc(Nc2ccccc2)s1)c1c(N)n(CCC)c(=O)[nH]c1=O	none
COc1ccc(CCNC(=O)C2(C)CCC(=O)N2CCC(C)C)cc1OC (stereo not given)	Mcl1 Bid PPI 59
COc1cc(Cl)cc(NC(=O)CCN2CCN(C)CC2)c1	14-3-3 Bad PPI 76.5
CCOC(=O)Cc1nnc(Nc2cccc(C)c2)c2ccccc12	Mcl1 Bid PPI 64
O=S(=O)(c1cccs1)N1CCC(CO)(Cc2ccc(Cl)cc2)CC1	none
CC1CCN(CCCCOc2ccccc2[N+](=O)[O-])CC1	14-3-3 Bad PPI 84.7, Mcl1 Bid PPI 52.8
COc1cc(NC(=S)NC(=O)c2ccco2)ccc1NC(=O)C(C)C	none
COC(=O)c1ccccc1NC(=O)C1CC(c2ccc(F)cc2)=NO1 (stereo not given)	none
CCOC(=O)c1ccccc1NC(=O)COC(=O)c1ccc(C)c(S(=O)(=O)N2CCOCC2)c1	NCF1 inh 93
CCOc1cc(N2CCOCC2)c(OCC)cc1NC(=O)CN1CCc2ccccc2C1	Mcl1 Bid PPI 92.8
Clc1ccc(-c2nnc(COc3ncnc4ccccc34)o2)cc1	none
CCc1nc(Nc2ccc3c(c2)OCCO3)c2oc3ccccc3c2n1	14-3-3 Bad PPI 86
CCOC(=O)Cc1c(C)nc(Cc2ccc(OC(C)C)cc2)[nH]c1=O	none
Cc1ccc(/C=C2/NC(=O)N(Cc3ccc(Br)cc3)C2=O)o1	none
Cc1noc(C)c1S(=O)(=O)Nc1ccc(O)c2c(=O)cc(-c3ccccc3Cl)oc12	none (no result: Mcl-1 Bim block)
O=c1[nH]c(S)c(/C=C2\C=Nc3ccccc32)s1	Mcl1 Noxa PPI 62 (no result: Mcl-1 Bim block)
COc1cccc(CNC(=O)CCC2CCCN(C(=O)C3=CC(=O)CC(C)(C)O3)C2)c1 (stereo not given)	none
COc1ccc2nc(S(=O)Cc3ncc(C)c(OC)c3C)[nH]c2c1 (stereo not given)	Mcl1 Noxa PPI 84.4
O=S1(=O)c2ccccc2N=NN1Cc1ccc(Cl)cc1	Mcl1 Noxa PPI 53
O=C(/C(C=Nc1cc2c(oc1=O)CCCC2=O)=C(\O)c1ccccc1)c1ccccc1	none
CN(C)/C=N/c1nc2nccc(-c3ccccc3)n2n1	none
Cc1cccc(N2CCN(C(=S)Nc3ccc4nc(N5CCN(C)CC5)cc(C)c4c3)CC2)c1C	NCF1 inh 44, Mcl1 Bid PPI 85
COc1ccc(/C=N/NC(=O)CSc2ccccn2)cc1OC	none (no result: Mcl-1 Bim block)
CC(C)c1ccc(N2CC(C)(C)C2=O)cc1	none
Cc1cc(O)cc2c(=O)c3ccccc3sc12	Mcl1 Noxa PPI 59
Cc1[nH]n(-c2nc(-c3ccc(Cl)cc3)cs2)c(=O)c1N=Nc1ccc(O)cc1	none
CN1CCN(S(=O)(=O)c2ccc(N3CCN(C(c4ccccc4)c4ccccc4)CC3)nc2)CC1	none
CCCC(=O)NC(c1ccc(OC)c(OC)c1)c1cc(Cl)c2cccnc2c1O (stereo not given)	none
CCc1c(-c2ccccc2)[n+](=O)c2c(n1[O-])CCC2	none (no result: Mcl-1 Bim block)
COC(=O)CC1C(=O)NCCN1C(=O)CSc1nc2cc(Cl)ccc2o1 (stereo not given)	none
O=C(Nc1nc(-c2ccccc2)cs1)c1ccco1	eIF4E 4G PPI 65.9 (no result: Mcl-1 Bim block)
O=S(=O)(CCN1CCN(C(c2ccccc2)c2ccccc2)CC1)C(F)(F)F	none
CC1=C(C(=O)OCCNC(=O)c2ccccc2O)C(c2ccccc2[N+](=O)[O-])C(C(=O)OCC2CCCO2)=C(C)N1 (stereo not given)	none
Cc1ccc([N+](=O)[O-])c(NC2OC(CO)C(O)C2O)c1 (stereo not given)	none
COCC(=O)N(C)c1nnc(-c2ccccn2)s1	none
CCc1ccccc1NC(=O)N[C@H](C(=O)O)C(C)CC (stereo not given in full)	none
CC(C)(CO)NC(=O)Nc1ccc(Cl)c(Cl)c1	none
CCOc1ccc(-c2nnn(CC(=O)Nc3ccccc3OC)n2)cc1OCC	NCF1 inh 31
O=C(O)c1ccc(N/N=C/c2cn(Cc3ccccc3F)c3ccccc23)cc1	Mcl1 Noxa PPI 59 (no result: Mcl-1 Bim block)
Cc1cc2c(s1)c1cnn(CC(=O)NCCc3ccccc3)c(=O)c1n2C	NCF1 inh 30.5
CN1CCN(S(=O)(=O)c2ccc(N3CCN(S(=O)(=O)/C=C/c4ccccc4)CC3)nc2)CC1	NCF1 inh 40, 14-3-3 Bad PPI 72
O=C(OC1CCCCC1)c1ccc(NC(=O)C2CCCCC2)cc1	none
CCCCN(C)C(=O)C1CCN(CCCc2ccccc2)CC1	14-3-3 Bad PPI 80
COc1ccc(NC(=O)c2cc(C)on2)cc1	none
Cc1noc(C)c1COC(=O)Cc1ccc(Cl)c(Cl)c1	NCF1 inh active
COc1cccc(C(=O)N2CCN(C3CCC(c4ccccc4)CC3)CC2)c1OC (stereo not given)	Mcl1 Bid PPI 55
COc1ccc(-c2c(=O)n(OCc3ccccn3)c3ccccc3[n+]2[O-])cc1OC	Mcl1 Noxa PPI 54
O=C(O)c1ccc(Oc2cccc([N+](=O)[O-])c2)cc1C(=O)O	14-3-3 Bad PPI 74
COc1cc(C(=S)N2CCN(c3ccccc3Cl)CC2)cc(O)c1O	Mcl1 Noxa PPI 60
